eIF4E 4G PPI: inhibitors of eIF4E and eIF4G interaction in translation initiation; 220,000 compounds, 0.37% hits; TR-FRET eIF4E-eIF4GI(517-606) binding, 2 h; P63073+Q04637; inhibition, % at 21.7 µM;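 active means inhibition above about 30%, limit read from the data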
PABP1 MLLE inh: inhibitors of microRNA-mediated deadenylation, human PABP1 MLLE binding | P11940 | GST-MLLE / FITC-PAM2 fluorescence polarization | inhibition, % at 20 µM | 360,000 compounds, 0.36% hits | AID 588489; in the data active means inhibition above about 35%, passing the limit was not always enough
PABP polyA inh: PABP-poly(A) binding inhibition; P11940; PABP-poly(A) RNA binding, fluorescence polarization; calls only at 35 µM; 290,000 compounds, 1% hits; AID 2014;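 further: calls also rest on retests at 20 µM and on dose response follow-up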
eIF4H inh: inhibitors of RNA binding by human eIF4H; Q15056; eIF4H fluorescence polarization binding assay; inhibition, % at 35 µM; 290,000 compounds, 0.94% hits;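 further: calls also rest on retests at 20 µM and on dose response follow-up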
Hits are given with their value; n = inactive; u = inconclusive; x = no result given; + = active, no number; [ ] = another dose, or the depositor's remark. An excerpt weighted towards active compounds, which were near 1.5% of everything screened. Unless noted, how the calls were made is not given here.

SMILES	eIF4E 4G PPI	PABP1 MLLE inh	PABP polyA inh	eIF4H inh
CCc1cc(C(=O)OC)c(NC(=O)CC2Nc3cc(C)c(C)cc3NC2=O)s1 (configuration not stated)	n	n	n	n
CC(C)c1ccc(NC(=O)Nc2nc(C(N)COCc3ccccc3)cs2)cc1 (configuration not stated)	x	n	x	x
CC1(C)c2ssc(=S)c2-c2ccccc2N1C(=O)c1ccco1	n	n	n	n
CCc1c(C)sc(NC(=O)c2ccco2)c1C(=O)N1CCOCC1	n	39.9	n	n
Cc1csc(-c2cc(C(=O)NCc3ccc(F)cc3)n[nH]2)c1	x	n	x	x
CCCOc1cccc(-c2nn(-c3ccccc3)cc2/C=C(\C#N)C(=O)NCCCn2ccnc2)c1	n	n	+	u
Cc1cc(C(=O)CSc2nc(N)cc(N)n2)c(C)n1-c1cccc(C(F)(F)F)c1	n	n	n	56.4
CSc1nsc(NC(=O)OCc2ccc(Cl)cc2)n1	x	n	n	n
Oc1cc(-n2cccn2)c(O)cc1-n1cccn1	n	47	n	n
Cc1cc(N2CCCC2)c(F)cc1/C=C\[N+](=O)[O-]	n	n	+	n
CC(=O)c1nnn(-c2ccc([N+](=O)[O-])cc2)c1C	n	n	n	+
N=C(N)N=Nc1c(O)[nH]c2ccc(Br)cc12	n	n	n	n
CN(C(=O)CN1C(=O)c2cccc(N)c2C1=O)C1CCCCC1	x	40.0	x	x
CCOc1cc2c(c3c1C(c1ccccc1)N(S(=O)(=O)c1ccc(C)cc1)C3)C(=O)C=CC2=O (configuration not stated)	x	n	x	x
O=c1c2ccccc2c(C=Nc2ccc(O)cc2)c(O)n1Cc1ccccc1	34	n	n	n
COC(=O)C1C2C=CC3(CN(C(C)c4ccc(OC)cc4)C(=O)C13)O2 (configuration not stated)	n	n	+	+
NC(=S)N=Nc1c(O)[nH]c2cc(F)c(F)cc12	n	40.1	n	n
Cc1ccc2c(c1)-c1c(ssc1=S)C(C)(C)N2C(=O)c1ccco1	n	47.8	n	n
N=C1/C(=C/c2ccc(Br)o2)C(=O)N=C2SC(CC(=O)N3CCCC3)=NN12	x	n	x	x
COc1ccccc1C(=O)Nc1ncc2c(n1)CC(c1ccco1)CC2=O (configuration not stated)	n	n	+	73.8
COC(C[C@@H]1O[C@@H]1C(=O)COCc1ccccc1)OC	n	n	n	n
COc1ccc2[nH]c(=O)c(CN(C3CCCCC3)C(c3nnnn3Cc3ccco3)C(C)C)cc2c1 (configuration not stated)	n	n	+	63
C#Cc1ccc(NC(=O)C2(C)CCN2C(=O)CC(c2ccccc2)c2ccccc2)cc1 (configuration not stated)	x	n	x	x
CCNC(=O)NC(=O)CSc1ccc(S(=O)(=O)N2CCCCC2)cn1	x	n	x	x
Nc1nnc(CC(=O)N/N=C/c2ccc(-c3ccccc3)o2)s1	n	n	+	n
SMILES	eIF4E 4G PPI	PABP1 MLLE inh	PABP polyA inh	eIF4H inh
C=CCn1c(C)cc(C(=O)CSc2nnc(-c3cccc(S(=O)(=O)N(CC)CC)c3)o2)c1C	n	n	n	n
O=C(Nc1ccc(C(O)c2ccccc2)cc1)[C@@H]1O[C@H](CO)[C@H](O)[C@H](O)[C@H]1O (some centres not stated)	x	n	x	x
Oc1cc(NCCc2cccnc2)cc2cccnc12	x	50.0	x	x
O=C(c1[nH]c(C(F)(F)F)nc1-c1ccccc1)N1CCc2c([nH]c3ccccc23)C1	x	n	x	x
O=[N+]([O-])c1ccc(-c2ccc(/C=N/Nc3nc(N4CCCC4)nc(N4CCCC4)n3)o2)cc1	n	n	n	n
Cc1ccc(Cn2c(C(C)Nc3nc(-c4ccc(C)cc4)cs3)nc3cc(Cl)c(Cl)cc32)cc1 (configuration not stated)	x	n	n	85
O=S(=O)(c1ccccc1)N1CCCC1c1cccs1 (configuration not stated)	97	n	n	n
Cc1cc2c(c(=O)n1Cc1ccco1)C(c1cccnc1)C(C#N)=C(N)O2 (configuration not stated)	n	n	+	124.4
CCC(=O)NC(=S)NNC(=O)c1ccccc1[N+](=O)[O-]	n	n	+	u
Cc1ccc(NS(=O)(=O)c2cc3c4c(cccc4c2)C(=O)NC3=O)cc1C	n	n	+	n
CC(C)(C)NC(=O)CCN(/N=C/c1ccc([N+](=O)[O-])o1)C1=NS(=O)(=O)c2ccccc21	n	n	n	82
CCOc1ccc(C=NNC(=O)c2cccc3ccccc23)cc1OCC	x	n	x	x
CC1(C(=O)NS(=O)(=O)c2cccc(OC(F)F)c2)CCN1C(=O)Cc1ccsc1 (configuration not stated)	x	n	x	x
C=CCOC(=O)C1=C(C)OC(N)=C(C#N)C1c1ccc2c(c1)OCO2 (configuration not stated)	n	n	n	n
N=C1/C(=C/c2cccn2-c2ccc([N+](=O)[O-])cc2)C(=O)N=C2SC=CN12	n	n	n	n
N#CCCN(C(=O)c1ccco1)c1ccccc1	n	n	n	n
COc1ccccc1NC(=O)c1sc2nc(Cc3ccccc3)cc(C(F)(F)F)c2c1N	n	n	+	65
O=C(O)CSc1cc(NS(=O)(=O)c2ccc(Cl)cc2)c2ccccc2c1O	x	39.8	n	n
CCOC(=O)C1CCCN(C(=O)c2ccc(-c3ccc([N+](=O)[O-])cc3)o2)C1 (configuration not stated)	x	40.8	x	x
CC(/C=C1\SC(=S)N(CC(=O)O)C1=O)=C\c1ccccc1	n	n	n	n
CC1(C2CC2)NC(=O)NC1=O (configuration not stated)	90[fluorescence artefact?]	n	n	n
O=c1cc(CSc2nnc(Nc3ccccc3F)s2)nc2sccn12	n	n	n	n
O=c1[nH]c(=S)[nH]c2c1C(c1ccc(F)cc1)OC(CCOCc1ccccc1)C2 (configuration not stated)	x	n	x	x
Cc1ccc(S(=O)(=O)N2[C@@H](c3cccc(Cl)c3)C(C(=O)OC(C)(C)C)=CC[C@H]2c2cccc(Cl)c2)cc1	x	n	x	x
CSc1nsc(NN)n1	x	42	x	x
SMILES	eIF4E 4G PPI	PABP1 MLLE inh	PABP polyA inh	eIF4H inh
NC(=O)SCC(=O)Nc1ccc(Cl)c(Cl)c1	x	41.1	n	n
O=C1C(=Cc2ccco2)C(=O)c2ccccc21	n	n	n	n
Cc1cccc(CN2CCc3c([nH]c4ccccc34)C2CC(C)C)n1 (configuration not stated)	x	n	n	n
CC(C)c1nnc(NC(=O)c2cccc(-n3cnnn3)c2)s1	n	n	n	n
Cc1cc(C(=O)NC2CCCCC2)c(C)o1	x	n	x	x
O=C(CN1C(=O)NC(Cc2c[nH]c3ccccc23)C1=O)NCCc1ccccc1 (configuration not stated)	x	n	n	n
O=C1CC(c2ccc(O)c(O)c2)Oc2c1ccc(O)c2O (configuration not stated)	n	n	+	94.3
O=C(CN1c2cccc3cccc(c23)S1(=O)=O)NCc1ccccc1Cl	x	n	x	x
C=CCn1c(SCC(=O)N2CCCC2)nc2scc(-c3cccs3)c2c1=O	n	n	n	n
C#CCN(C(=O)Nc1ccccc1)c1ccccc1	n	n	+	3.2
CC1(OC(=O)CCc2ccccc2)C(=O)C=C2C=C(c3ccc(C#N)cc3)N(C3CCCC3)C=C2C1=O (configuration not stated)	n	n	+	n
C[C@H](NC(=O)c1[nH]cnc1C(=O)N[C@@H](C)CO)c1ccccc1	x	n	x	x
